Source: PubChem BioAssay (National Center for Advancing Translational Sciences (NCATS))
Pf growth 96h – P. falciparum growth inhibition at 96 hour, primary screen for plastid delayed-death inhibitors | 6.9% of 320,000 active | Potency, µM (titrated, usually from 28.7 µM), for the others: at the highest dose activity change, negative = inhibition, hits mostly inhibitors | P. falciparum luciferase reporter growth, 96 h | AID 504834; note: potency is the fitted concentration of half-maximal effect; % is set by controls: 0 for no effect and ±100 for the full control effect
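Infected RBCs, 2% Hct / 0.05% parasitemia final; luciferase-reporter P. falciparum; cpd 96 h, 37 C, 5% CO2; luciferase detection reagent; luminescence.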
Cycloheximide cs – affects cycloheximide protein synthesis inhibition readout, counter-screen; cell reporter, cycloheximide protein synthesis inhibition counterscreen; max response, %; 12% of 300,000 active; in the data active = max response mostly above about 13%, no sharp cut-off; inactive = mostly below about 14%; note: read at 38.3 µM for the half of the compounds with a filed dose; 0% is about no effect
Shiga inhibitor – blocks Shiga toxin action in Vero cells; Vero cells, Shiga toxin protein synthesis inhibition reporter; inhibition, % at 38.7 µM; 9.2% of 290,000 active; in the data active = inhibition mostly above about 28%, no sharp cut-off; inactive = mostly below about 43%; note: 0% is about no effect
Lassa entry inh – blocks Lassa virus binding to or entry into cells; 1.2% of 300,000 active; Lassa virus pseudotype entry inhibition, cell reporter; Potency, µM (top dose mostly 37.9 µM), inactives show top-dose activity change, negative = inhibition, most hits filed as inhibitors; calls by dose curve; tested in HEK293 cells; note: potency is the fitted concentration of half-maximal effect; % is set by controls: 0 for no effect and ±100 for the full control effect; nearly all actives have a fitted effect of over 50% in size
Pf growth 48h – inhibits P. falciparum growth in the first generation, 48 h | P. falciparum luciferase growth in erythrocytes, 48 h | 5.9% of 310,000 active | Potency, µM (top dose mostly 28.7 µM), inactives show top-dose activity change, negative = inhibition, usual class: inhibitors; note: potency is the fitted concentration of half-maximal effect; % is set by controls: 0 for no effect and ±100 for the full control effect
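Luciferase-expressing parasites in RBCs, 2% Hct / 0.1% parasitemia final; RPMI 1640 + 0.5% Albumax; 37 C, 5% CO2, one generation; luminescence read-out, lower signal = inhibition.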
MARV entry inh – blocks Marburg virus binding to or entry into cells; 1.8% of 300,000 active; Potency, µM (titrated, usually from 37.8 µM), without a hit: top-dose activity change, negative = inhibition, usual class: inhibitors; Marburg virus pseudotyped entry inhibition, cell reporter; AID 540276; calls by dose curve; tested in HEK293 cells; note: potency is the fitted concentration of half-maximal effect; % is set by controls: 0 for no effect and ±100 for the full control effect
* hit, by the source's call; ? = inconclusive; · = not tested or not shown; [ ] = dose if it differs, or a comment. Compounds with a hit are over-represented: about 19% of the library has one in this group of screens. Unless noted, calls come from the whole dose curve; as a rule, active = well fitted inhibition curve with a large enough effect; inconclusive = small, poorly fitted or top-dose-only effect, or another doubt; inactive = no such curve, though single readings can be large or run the other way.

SMILES	Pf growth 96h	Cycloheximide cs	Shiga inhibitor	Lassa entry inh	Pf growth 48h	MARV entry inh
COc1ccc(OCCN2C(=O)c3cccc(N)c3C2=O)cc1	127%	32*	74*	12%	95%	-19%[46.1 µM]
COc1ccc(NC(=O)c2ccc(-c3csc(C)n3)cc2)cc1	9%	36*	78*	?	100%	?
COc1ccc(Oc2coc3c(CN(C)C)c(O)ccc3c2=O)cc1	·	-2	9	-14%	12%	13%[46.1 µM]
CCN(c1cccc(C)c1)C(C(=O)Nc1ccc(OC)cc1)c1cc2c(cc1[N+](=O)[O-])OCO2 (stereo not drawn)	?	11*	22	-6%	-5%	?
CC1CCc2cc(F)ccc2N1C(=O)C1(C)CC1(Cl)Cl (stereo not drawn)	·	1	-10	8%	-27%	?
COc1ccc(N(C(=O)Cn2nnc(-c3ccc(F)cc3)n2)C(C)C(=O)NC2CCCC2)cc1 (stereo not drawn)	0%	-4	-11	12%[46.1 µM]	?	?
O=C(COc1ccccc1)Nc1cccc(-c2cn3cccnc3n2)c1	6.6µM*	12	21	?	9.3µM*	-25%
COc1ccnc(Nc2cccc(C)c2)c1C#N	6%	2	-6	15%	22%	-15%
CCCC(=O)Nc1cc(C)c(NC(=O)c2ccco2)cn1	-8%	9	·	13%	-4%	11%
COc1ccc(N2C(=O)c3ccccc3NC2c2ccc(NC(C)=O)cc2)c(OC)c1 (stereo not drawn)	9%	-3	12	13%	17%	?
CC1CCCN(S(=O)(=O)c2ccc(NC(=O)c3cccc(-n4cnnn4)c3)cc2)C1 (stereo not drawn)	11%	9	22	-28%	12µM*	-20%
CCCCCc1ccc(-c2ccc(=O)[nH]n2)cc1	2%	12	21	5%	28%	3%
O=C(COc1ccc(F)cc1Br)N1CCc2ccccc21	2%	42*	47*	1%	23%	?
CCOc1ccc(N)c(SSc2cc(OCC)ccc2N)c1	?	45*	88*	·	0%	·
Cc1ccc(C(=O)COC(=O)c2nc(Cl)ccc2Cl)cc1	·	·	·	13%[46.1 µM]	·	6%[46.1 µM]
Nc1cc(Cl)ccc1N1CCOCC1	·	5	-9	22%	13%	-6%[46.1 µM]
O=C(Cc1ccccc1)Nc1nc2ccccc2[nH]1	·	26*	79*	?	58%	?
O=C(COc1ccc(Cl)cc1)Nc1nnc(-c2ccc3c(c2)CCCC3)o1	-21%	10	3	21%	31%	?
COc1cc(N)ccc1Cc1ccc(N)cc1OC	?	2	-5	?	11%	?
Cc1csc(NC(=O)/C=C/c2ccco2)n1	184%	25*	35*	?	254%	?
Cc1ccc(NC(=O)C(Cc2ccccc2)NC(=O)c2ccco2)cc1 (stereo not drawn)	-20%	-3	-7	-1%	·	-6%
O=P(O)(CCc1ccccn1)CN1CCCCC1	-5%	-2	0	?	·	12%
N#Cc1c(NC(=O)c2cccnc2)sc2c1CCC2	101%	19*	58	?	·	?
CCOC(=O)n1c(=O)oc2cc(S(=O)(=O)N3CCCCC3)ccc21	0.0029µM*	1	15	-21%	?	-5%
Nc1nonc1-c1nc2ccccc2n1CC(=O)Nc1ccccc1C(=O)O	·	·	·	-27%[46.1 µM]	·	?
CC(c1ccco1)N(C(=O)C12CC3CC(CC(C)(C3)C1)C2)c1ccccn1 (stereo not drawn)	0%[5.75 µM]	-1	7	11µM*	8%	?
COC(=O)c1ccc(CN(C(C)=O)c2ccccc2)o1	38%	1	3	16%	-5%	-15%[46.1 µM]
CC(=O)c1cccc(NC(=O)C2CC(=O)N(CCc3ccccc3)C2)c1 (stereo not drawn)	?	6	2	-8%[46.1 µM]	36%	?
CN1/C(=C\C(=O)COC(=O)c2ccccc2O)C(C)(C)c2ccccc21	-16%	8	50	·	-14%	·
